An excerpt weighted towards active compounds, which were near 1.3% of everything screened.
VACV mCherry inh – vaccinia inhibition (mCherry reporter). Potency, µM (series often up to 36.5 µM), without a hit: at the top dose activity change, negative = inhibition, actives largely listed as inhibitors. Vaccinia virus mCherry reporter infection, fluorescence. 310,000 compounds, 0.63% hits; calls by dose curve; tested in A549 cells; note: % is set by controls: 0 for no effect and ±100 for the full control effect; nearly all actives have a fitted effect of over 35% in size
SARS PLpro yeast – blocks SARS-CoV papain-like protease in a yeast assay. S. cerevisiae expressing SARS-CoV PLpro, growth rescue. AID 485353. 330,000 compounds, 0.19% hits. Potency, µM (top dose mostly 32.9 µM), for the others: at the highest dose activity, positive = growth rescue, hits mostly activators; calls by dose curve; note: 0% is about no effect; nearly all actives have a fitted effect of over 55% in size
AmpC inh no detg – AmpC beta-lactamase inhibition without detergent | P00811 | AmpC nitrocefin hydrolysis, absorbance 480 nm, 0.0001% Triton | Potency, µM (top dose mostly 57.1 µM), for inactives: at the top dose activity change, negative = inhibition, usual class: inhibitors | 330,000 compounds, 0.52% hits;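 note: plate controls were no compound for no effect and no enzyme for full effect; nearly all actives have a fitted effect of over 20% in size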
Target sequence (P00811 whole entry, looked up): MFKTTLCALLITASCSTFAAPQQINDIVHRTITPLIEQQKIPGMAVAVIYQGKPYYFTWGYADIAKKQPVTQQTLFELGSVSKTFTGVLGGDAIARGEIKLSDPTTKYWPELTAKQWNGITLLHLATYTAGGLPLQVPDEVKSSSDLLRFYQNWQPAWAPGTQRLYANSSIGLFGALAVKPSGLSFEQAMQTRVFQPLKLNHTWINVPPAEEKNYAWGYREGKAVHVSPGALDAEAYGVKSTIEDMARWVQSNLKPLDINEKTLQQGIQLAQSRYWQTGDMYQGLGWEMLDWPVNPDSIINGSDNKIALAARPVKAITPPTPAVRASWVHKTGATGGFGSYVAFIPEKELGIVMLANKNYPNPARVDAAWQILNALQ
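20 mM phosphate pH 7.0 + 0.01% (detergent screen) or 0.0001% Triton X-100; 5.3 nM AmpC reagent; cpd preinc 15 min RT; nitrocefin (800 uM stock) to start; A480 q20 s × 4 min; Activity was normalised to no-enzyme and no-compound control wells.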
AmpC inh detg – blocks E. coli AmpC beta-lactamase in detergent assay; AmpC hydrolysis of nitrocefin, absorbance 480 nm, 0.01% Triton; Potency, µM (series often up to 114 µM), for inactives: top-dose activity change, negative = inhibition, hits mostly inhibitors; 370,000 compounds, 0.041% hits; AID 485294;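 note: 0% = no-compound wells and -100% = no-enzyme wells; nearly all actives have a fitted effect of over 25% in size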
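AmpC (5.3 nM in the dispensed reagent) in 20 mM phosphate pH 7.0 with 0.01% (detergent screen) or 0.0001% Triton X-100 was preincubated with compounds for 15 min at room temperature. Nitrocefin was then added from an 800 uM solution, and hydrolysis was followed at 480 nm.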
AMA1-RON2 inh – disrupts binding of P. falciparum AMA1 to RON2 | AlphaScreen AMA1-biotinylated RON2 peptide binding | Potency, µM (top dose mostly 58.2 µM), for inactives: at the top dose activity change, negative = inhibition, most hits filed as inhibitors | 360,000 compounds, 0.2% hits;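 note: 0% = vehicle wells and -100% = peptide control; nearly all actives have a fitted effect of over 45% in size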
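AMA1 (3D7) with his tag at 25 nM final met compounds first, then biotinylated RON2 peptide at 25 nM; detection used donor plus acceptor beads, 10 µg/mL apiece, read by AlphaScreen after 30 min at room temperature.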
Vaccinia Venus – inhibitors of vaccinia virus (Venus reporter). AID 720580. 330,000 compounds, 0.46% hits. Potency, µM (doses to about 36.5 µM), for inactives: at the highest dose activity change, negative = inhibition, most hits filed as inhibitors. Vaccinia virus Venus reporter expression, fluorescence; calls by dose curve; tested in A549 cells; note: % is set by controls: 0 for no effect and ±100 for the full control effect; nearly all actives have a fitted effect of over 30% in size
The depositor's hits bear a star; i = inactive; ? = inconclusive; . = no result given; [ ] = another dose, or the depositor's remark. Unless noted, calls come from the whole dose curve; as a rule, active = well fitted curve in the direction sought with a large enough effect; inconclusive = small, poorly fitted or top-dose-only effect, or another doubt; inactive = no such curve, though single readings can be large; an effect the other way counts as inactive or inconclusive. Potency is the fitted concentration of half-maximal effect.

SMILES	VACV mCherry inh	SARS PLpro yeast	AmpC inh no detg	AmpC inh detg	AMA1-RON2 inh	Vaccinia Venus
Cc1ccc(NC(=O)/C(C#N)=C/c2cn(CC(=O)NCc3ccco3)c3ccccc23)cc1C	-12%	0%	-6%	0%	20%	1%
Oc1cc(-c2nc3ccccc3s2)cc2c1OCCN(Cc1cccn1-c1ccc(Cl)cn1)C2	-7%	.	.	.	.	-1%
CCOc1ccccc1-n1c(SCC(=O)N2CCOCC2)nc2ccccc2c1=O	i	-2%	0%	1%	-7%	-16%
COc1cccc(-n2c(/C=C/c3ccc(O)c(O)c3)nc3ccccc3c2=O)c1	?	0%	18µM*	-2%	-6%	396%
N#CCC(=O)Nc1ccc(C(=O)OCC(=O)Nc2cccc(C(F)(F)F)c2)cc1	-15%	-2%	16µM*	?	-9%	-17%
O=C1NC(=O)N(c2ccccc2F)C(=O)/C1=C/c1ccc(Sc2nc3ccccc3[nH]2)o1	i	-4%	-41%	-10%	-22%	i
COc1ccc(N=c2cc(-c3ccc(OC)cc3)oc3ccccc23)cc1	-9%	-40%	-26%	?	13µM*	-25%
CCOc1ccc(CCNC(=O)CCNC(=O)c2ccccc2Cl)cc1OCC	i	-3%	57%	3%	0%	-18%
Cc1cc(C)nc(N2CCC(C(=O)NCCc3ccc(F)cc3)CC2)n1	i	-7%	-1%	?	-4%	-8%
Cc1nc2cc(NC(=O)[C@@H]3C[C@@H](Sc4ccccn4)CN3Cc3ccccc3F)ccc2s1	-21%	.	.	.	.	-19%
O=C(O)C1Nc2ccc(Br)cc2C2C=CCC12 (stereo not given)	.	-3%	-44%	?	10µM*	.
CC1(C)S[C@@H]2[C@H](NC(=O)[C@H](N)c3ccc(O)cc3)C(=O)N2[C@H]1C(=O)O	-3%	1%	-23%	35µM*	132%	-22%
CCOc1ccc(N=c2cc(-c3ccc(OC)cc3)oc3ccccc23)cc1	-20%	-59%	-22%	1%	14µM*	-14%
Cc1c(C(=O)N(C)Cc2cscn2)sc2ncnc(NC[C@H]3CCc4ccccc4O3)c12	3%	.	.	.	.	-3%
Cc1ccc(NC(=O)C2(S(=O)(=O)c3ccc(C)cc3)CC2)cc1	.	3%	-22%	?	-2%	.
N#Cc1ccc(-c2csc(NNC(=O)c3ccc(Br)cc3)n2)cc1	.	-8%	?	?	13%	14µM*
COc1cc(OC)c(OC)cc1CN1CCCC(c2[nH]ncc2-c2cccc(C(F)(F)F)c2)C1 (stereo not given)	-20%	.	.	.	.	-16%
Cc1nnc(N2CCC(C(=O)NCCc3ccccc3)CC2)c2nn(-c3ccccc3)c(C)c12	-15%	.	.	-7%	.	1%
Cc1cc(C)cc(NC(=O)Cn2c(SCc3cc(C)ccc3C)nc3ccncc32)c1	.	7%	?	-23%	.	.
CCCCCC(=O)Nc1cccc(C2=NOC3(C2)C[C@@H](C(N)=O)N(C(=O)CC(c2ccccc2)c2ccccc2)C3)c1 (stereo not given in full)	-37%	0%	133%	2%	-1%	13µM*

Bioassay records as filed in PubChem BioAssay.
